The list is not random: actives were taken first. Their share in the collection is about 2.4%.
Pol eta inh-1 – inhibitors of human DNA polymerase eta; Potency, µM (highest dose often 114 µM), inactives show at the highest dose activity change, negative = inhibition, usual class: inhibitors; hit rate 1.2% among 390,000; Q9Y253; AID 588591; recombinant Pol eta, fluorescent DNA replication assay; note: potency is the fitted concentration of half-maximal effect; % is set by controls: 0 for no effect and ±100 for the full control effect
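Fluorescent replication assay: 50 nM final substrate added after a 15 min room-temperature compound preincubation with 10 nM enzyme. Signal taken at 0 min and again at 10 min.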
POLI inh – blocks human DNA polymerase iota activity | Potency, µM (series often up to 115 µM), inactives show at the highest dose activity, negative = inhibition, most hits filed as inhibitors | Pol iota fluorescent replication assay, 10 min | hit rate 1% among 390,000 | Q9UNA4; note: potency is the fitted concentration of half-maximal effect
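Pol iota at 10 nM preincubated 15 min with compounds at room temperature; reaction started with fluorescent substrate, 50 nM final. Fluorescence read kinetically at 0 and 10 min; buffer-only wells as negative control.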
WRN inhibitor – WRN helicase (human) inhibition; WRN helicase unwinding, fluorescent forked duplex, kinetic; Potency, µM (top dose mostly 114 µM), inactives show top-dose activity change, negative = inhibition, usual class: inhibitors; hit rate 0.46% among 360,000; AID 651768; note: potency is the fitted concentration of half-maximal effect; % is set by controls: 0 for no effect and ±100 for the full control effect; nearly all actives have a fitted effect of over 55% in size
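WRN at 20 nM final was preincubated with compound for 15 min at room temperature; reaction started with 100 nM forked duplex oligonucleotide carrying fluorophore and quencher plus 2 mM ATP (final). Unwinding followed kinetically by red fluorescence (ex 525/em 598 nm).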
Pol kappa inh-1 – inhibitors of human DNA polymerase kappa; AID 588579; hit rate 0.53% among 400,000; purified Pol kappa, fluorescent DNA synthesis assay, 10 min; Potency, µM (series often up to 107 µM), inactives show at the top dose activity, negative = inhibition, actives largely listed as inhibitors; note: potency is the fitted concentration of half-maximal effect; % is set by controls: 0 for no effect and ±100 for the full control effect
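Kinetic fluorescence readout at 0 and 10 min followed reaction start with substrate at 50 nM final. Beforehand, enzyme (10 nM Pol kappa) stood 15 min with compound at room temperature; buffer-only wells were negative controls.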
Pol beta inh – blocks human DNA polymerase beta activity | P06746 | Pol beta primer extension/strand displacement, fluorescence kinetic | Potency, µM (series often up to 114 µM), inactives show at the top dose activity change, negative = inhibition, hits mostly inhibitors | hit rate 1.3% among 340,000; note: potency is the fitted concentration of half-maximal effect; % is set by controls: 0 for no effect and ±100 for the full control effect
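Pol beta (10 nM) was preincubated with compound for 15 min at room temperature. The reaction was then started with 50 nM substrate and read immediately and after a further 10 min at room temperature.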
FEN1 inhibitor – human FEN1 inhibition | P39748 | Recombinant FEN1 flap cleavage, fluorescence, 15 min | Potency, µM (doses to about 114 µM), inactives show at the top dose activity change, negative = inhibition, hits mostly inhibitors | hit rate 0.35% among 390,000 | AID 588795; note: potency is the fitted concentration of half-maximal effect; % is set by controls: 0 for no effect and ±100 for the full control effect; nearly all actives have a fitted effect of over 65% in size
Target sequence (P39748 whole entry, looked up): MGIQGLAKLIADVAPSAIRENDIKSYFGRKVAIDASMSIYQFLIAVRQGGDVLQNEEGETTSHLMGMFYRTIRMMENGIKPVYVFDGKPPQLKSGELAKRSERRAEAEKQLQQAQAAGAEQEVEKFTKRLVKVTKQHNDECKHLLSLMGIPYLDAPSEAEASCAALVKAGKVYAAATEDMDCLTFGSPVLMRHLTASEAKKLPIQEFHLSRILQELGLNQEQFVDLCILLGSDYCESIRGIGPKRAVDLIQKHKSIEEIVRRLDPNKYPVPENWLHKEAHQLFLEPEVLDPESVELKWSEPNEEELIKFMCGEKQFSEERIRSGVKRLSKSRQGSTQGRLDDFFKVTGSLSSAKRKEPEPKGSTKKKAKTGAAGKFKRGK
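Nuclease activity of 10 nM FEN1 was measured after 15 min of room-temperature exposure to titrated compounds, by adding 50 nM flap substrate and reading plates at 0 and 15 min.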
TbPGK inh – blocks T. brucei phosphoglycerate kinase. AID 686980. Potency, µM (highest dose often 57.5 µM), for inactives: at the top dose activity change, negative = inhibition, usual class: inhibitors. TbPGK coupled GAPDH assay, Kinase-Glo luminescence. shares compounds with Pol kappa inh-1. hit rate 79% among 500; note: potency is the fitted concentration of half-maximal effect; % is set by controls: 0 for no effect and ±100 for the full control effect; nearly all actives have a fitted effect of over 65% in size
POLI cherry-pick – Inhibitors of human DNA polymerase iota, confirmation. shares compounds with Pol kappa inh-1. Pol iota primer extension, TAMRA/BHQ fluorescence. Potency, µM, usual class: inhibitors. hit rate 77% among 1,500; note: potency is the fitted concentration of half-maximal effect
GALK inh confirm – confirmation of human galactokinase (GALK) inhibitors | shares compounds with Pol eta inh-1 | AID 2015 | hit rate 70% among 150 | purified GALK, Kinase-Glo ATP depletion luminescence | Potency, µM (titrated, usually from 115 µM), inactives show top-dose activity, negative = inhibition, hits mostly inhibitors
Target sequence (P51570 whole entry, looked up): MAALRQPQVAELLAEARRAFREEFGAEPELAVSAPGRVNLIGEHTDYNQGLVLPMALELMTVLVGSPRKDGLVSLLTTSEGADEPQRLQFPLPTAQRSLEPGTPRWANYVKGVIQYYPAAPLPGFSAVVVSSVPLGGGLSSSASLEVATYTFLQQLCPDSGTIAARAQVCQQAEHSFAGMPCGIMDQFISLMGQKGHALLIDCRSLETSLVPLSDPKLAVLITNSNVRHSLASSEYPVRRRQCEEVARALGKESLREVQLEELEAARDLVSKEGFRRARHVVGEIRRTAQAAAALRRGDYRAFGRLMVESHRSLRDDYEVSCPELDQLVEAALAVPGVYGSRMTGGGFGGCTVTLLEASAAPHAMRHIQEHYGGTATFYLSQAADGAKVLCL
Redox cycling – generates H2O2 by redox cycling, flagging GALK artifacts; shares compounds with Pol eta inh-1; Phenol red-HRP H2O2 redox cycling, absorbance 600 nm; Potency, µM (titrated, usually from 115 µM), inactives show top-dose activity change, negative = H2O2 signal, usual class: inhibitors; hit rate 40% among 150; AID 2035
HEK293 tox – counter-screen for GALK inhibitors: HEK293 cell cytotoxicity. shares compounds with Pol eta inh-1. HEK-293 viability, ATP luminescence (CellTiter-Glo), 24/48 h. Potency, µM (titrated, usually from 46.1 µM), inactives show top-dose activity change, negative = cytotoxicity, actives largely listed as inhibitors. hit rate 10% among 170. AID 2547; note: potency is the fitted concentration of half-maximal effect; % is set by controls: 0 for no effect and ±100 for the full control effect
Pol kappa inh-2 – confirmation of human DNA polymerase kappa inhibitors; Potency, µM, usual class: inhibitors; AID 720501; hit rate 76% among 920; purified Pol-kappa, fluorescent strand-displacement substrate; shares compounds with Pol eta inh-1; note: potency is the fitted concentration of half-maximal effect
Pol eta inh-2 – confirmation of human DNA polymerase eta inhibitors; shares compounds with Pol eta inh-1; Pol eta primer extension, TAMRA/BHQ fluorescence, 10 min; Potency, µM, most hits filed as inhibitors; hit rate 64% among 2,600; note: potency is the fitted concentration of half-maximal effect
* hit, by the source's call; ? = inconclusive; · = no result given; [ ] = another dose, or the depositor's remark. Calls come from the whole dose curve; as a rule, active = well fitted curve in the direction sought with a large enough effect; inconclusive = small, poorly fitted or top-dose-only effect, or another doubt; inactive = no such curve, though single readings can be large; an effect the other way counts as inactive or inconclusive.

SMILES	Pol eta inh-1	POLI inh	WRN inhibitor	Pol kappa inh-1	Pol beta inh	FEN1 inhibitor	POLI cherry-pick	Pol eta inh-2	others
Cc1ccc(S(=O)(=O)N2CCN(c3nc(-c4ccnnc4)nc4ccccc34)CC2)cc1	·	13%	·	14%	·	11%	·	·
Cc1cccc(N2C(=O)c3ccc(C(=O)Nc4ccccn4)cc3C2=O)c1	-15%	41%	-5%	-2%	7%	-3%	·	·
O=[N+]([O-])c1ccccc1NC(=S)N/N=C/c1ccc(O)c(O)c1	3.5µM*	8.9µM*	11µM*	20µM*	3.5µM*	-27%	47*	21*
CCOc1cc(/C=N/Nc2ccc(S(=O)(=O)Nc3ccccc3C(=O)O)cc2[N+](=O)[O-])cc(Cl)c1O	25µM*	·	?	·	·	·	47*	67*	Pol kappa inh-2=24*
CCCSc1ccc2nc(-c3ccccc3)cn2c1	-12%	-12%	-31%	-28%	0%	-22%	·	·	TbPGK inh=18µM*
COc1ccc2c(C)nc(Nc3nc(-c4ccccc4)cc(=O)[nH]3)nc2c1	-15%	57%	?	1%	61%	-19%	·	·
CC(C)(C)n1ncc2c(=O)n(Cc3cccc(Cl)c3Cl)cnc21	·	20%	·	-16%	·	-4%	·	·
CC(=O)NC1=NC(=O)/C(=C/c2cc(C)n(-c3cccc(C(=O)O)c3)c2C)S1	4µM*	14µM*	45µM*	40µM*	6.3µM*	50µM*	9.5*	11*	TbPGK inh=6.5µM*;Pol kappa inh-2=8.4*
Cc1ccc(S(=O)(=O)N2[C@@H](c3ccc(C(C)(C)C)cc3)C(C(=O)O)=CC[C@H]2c2ccc(Cl)cc2)cc1	79µM*	?	?	?	·	-10%	?	?	Pol kappa inh-2=67*
O=c1cc(Br)c(O)c(Br)cc1Br	18µM*	4.5µM*	?	50µM*	·	?	?	60*
COc1ccccc1-c1nnc2sc(-c3cnccn3)nn12	45µM*	?	?	-40%	?	-20%	75*	?
CCOC(=O)c1c(C)[nH]c(C)c1S(=O)(=O)N1CCC(C(=O)Nc2ccc(F)cc2F)CC1	-8%	0%	·	14%	23%	0%	·	·
O=C1/C(=C\c2cc(Cl)c(O)c(Cl)c2)SC(=S)N1Cc1ccccc1	50µM*	10µM*	11µM*	-28%	?	50µM*	84*	·	GALK inh confirm=27µM*;Redox cycling=5%;HEK293 tox=?
COc1ccc(CCC(=O)N2CCN(S(=O)(=O)c3ccc(C)cc3)CC2)cc1	-14%	-2%	-4%	10%	·	7%	·	·
Cc1cc(C(=O)NCc2ccc(C(=O)O)o2)c(C)o1	4µM*	20µM*	-34%[57.1 µM]	32µM*	28µM*	1%	27*	6.7*	TbPGK inh=?
CCCN(CC(=O)Nc1ccccc1C)C(=O)CCl	19%	85%	-9%	0%	-14%	0%	·	·
O=c1oc2ccc(Br)cc2cc1-c1nc2c(s1)CCc1ccccc1-2	·	15%	·	-4%	·	9%	·	·
O=C(Cc1cccs1)N/N=C/C=C/c1ccco1	8.9µM*	28µM*	?	79µM*	18µM*	-18%	?	?	Pol kappa inh-2=30*
CN1C(=O)/C(=C/c2ccc(C(=O)Nc3ccc(O)cc3C(=O)O)cc2)SC1=S	22µM*	?	-2%	-9%	?	?	75*	43*
COC1=C(N)C(=O)c2nc(C)ccc2C1=O	8.9µM*	18µM*	-33%	?	·	?	24*	30*	Pol kappa inh-2=19*
CC(C)C(=O)SCCCCCCC(=O)Nc1nc(-c2ccccc2)cs1	·	·	·	13%[60.1 µM]	·	·	·	·
N=C(C[C@@H](O)COc1ccccc1-c1ccccc1)N1CCCCC1	·	·	·	-7%[19.4 µM]	·	·	·	·
O=c1c(-c2c(O)cc(O)c3c(=O)cc(-c4ccc(O)cc4)oc23)c(-c2ccc(O)cc2)oc2cc(O)cc(O)c12	3.5µM*	7.9µM*	56µM*	35µM*	3.2µM*	50µM*	42*	43*
O=C1C=CC2=C3c4cc(O)c(O)cc4CC3(O)COC2=C1O (stereo unspecified)	0.79µM*	1.3µM*	4.5µM*	1.1µM*	·	3.5µM*	·	·	TbPGK inh=0.58µM*;GALK inh confirm=21µM*;Redox cycling=-3%;HEK293 tox=-7%
Cc1ccc(N(C)C(=O)C2CCN(S(=O)(=O)c3c(C)noc3/C=C/c3c(C)cc(C)cc3C)CC2)cc1	-19%	12%	·	-7%[60.1 µM]	17%	-18%	·	·
O=C(CSc1ccsc1[N+](=O)[O-])NCc1ccco1	22µM*	?	-11%[11.6 µM]	79µM*	?	-1%	67*	30*	Pol kappa inh-2=42*
COc1ccccc1-c1ccc(SCC(=O)NCCc2ccccc2)nn1	-22%	167%	3%	10%	24%	-5%	·	·
COc1cccc(NC(=O)/C=C/c2ccco2)c1	-15%	20%	-4%	-12%	-8%	-1%	·	·
Cc1ccc(CNCc2cn[nH]c2-c2ccc(C)cc2)cc1	·	10%	·	8%	·	8%	·	·

Bioassay records from PubChem.
